# Screening data as filed in PubChem BioAssay.
# SMN2 splice up: SMN2 splice variant enhancement; HEK293 SMN2-luciferase splicing reporter, luminescence, 30-36 h; Potency, µM (titrated, usually from 46.1 µM), inactives show at the highest dose activity change, positive = activation, hits mostly activators; actives 2.8% (n = 210,000); further: % of control where 0% means no effect; nearly all actives have a fitted effect of over 55% in size
#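 HEK293 cells carry an SMN2 minigene-luciferase reporter in which exon 7 inclusion puts luciferase in frame. Cells were seeded at 2000 cells/well, attached for 10-12 hours, then exposed to compounds for 30-36 hours at 37C before ONE-Glo luminescence.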
# FLuc counter: counter-screen for miR-21 project: firefly luciferase inhibitors or activators; purified FLuc, Km substrates, luminescence inhibition; Potency, µM (highest dose often 57.5 µM), for the others: at the highest dose activity change, negative = inhibition, most hits filed as inhibitors; actives 6.9% (n = 360,000); AID 588342;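 further: plate controls were vehicle for no effect and reference inhibitor for full effect; nearly all actives have a fitted effect of over 55% in size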
# Target sequence (P08659 whole entry, looked up): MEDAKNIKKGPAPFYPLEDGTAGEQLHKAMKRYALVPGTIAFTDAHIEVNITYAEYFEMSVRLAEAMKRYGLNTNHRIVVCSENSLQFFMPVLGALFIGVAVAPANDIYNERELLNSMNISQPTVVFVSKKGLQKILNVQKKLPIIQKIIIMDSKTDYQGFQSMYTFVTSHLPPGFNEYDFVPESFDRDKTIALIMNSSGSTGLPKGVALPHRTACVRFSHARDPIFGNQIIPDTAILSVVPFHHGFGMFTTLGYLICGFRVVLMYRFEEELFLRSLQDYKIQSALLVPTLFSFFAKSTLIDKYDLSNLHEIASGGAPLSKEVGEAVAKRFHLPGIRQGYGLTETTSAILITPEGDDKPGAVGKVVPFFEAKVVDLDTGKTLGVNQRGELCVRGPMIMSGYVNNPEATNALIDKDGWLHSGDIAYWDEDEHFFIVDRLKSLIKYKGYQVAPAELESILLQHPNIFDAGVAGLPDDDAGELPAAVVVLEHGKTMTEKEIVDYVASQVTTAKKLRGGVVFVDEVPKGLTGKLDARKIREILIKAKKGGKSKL
#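 Purified P. pyralis luciferase, 10 nM final, with Km-level 10 uM D-luciferin and 10 uM ATP in 50 mM Tris acetate pH 7.5, 10 mM Mg acetate, 0.01% Tween-20, 0.05% BSA; 6-point qHTS titration about 60 µM downward; luminescence read.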
# NPC1 promoter act: NPC1 promoter activation. Potency, µM (top dose mostly 9.22 µM), without a hit: top-dose activation, hits mostly activators. Huh7 NPC1 promoter luciferase reporter, 24 h. actives 2.4% (n = 320,000). AID 485313; further: % of control where 0% means no effect; nearly all actives have a fitted effect of over 60% in size
#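 Stably transfected Huh7 (NPC1 promoter→luciferase), 1500 cells/well in Opti-MEM + 10% FBS, 2 h settle, then compound 24 h at 37 °C. Luminescence after 10 min with Amplite reagent.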
# KinaseGlo FLuc: Kinase-Glo luciferase inhibition (counter-screen); Q27757; Kinase-Glo luciferase, ATP luminescence, 8 min; Potency, µM (series often up to 38.3 µM), for the others: top-dose activity change, negative = inhibition, actives largely listed as inhibitors; actives 0.28% (n = 200,000); AID 1379; further: on the % scale 0 is the no-effect control and ±100 the full control effect; nearly all actives have a fitted effect of over 60% in size
#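 Compound is pinned into ATP-containing buffer (10 uM ATP, imidazole pH 7.2, 7 mM MgCl2). Kinase-Glo luciferase reagent is then added. Light output is recorded following an 8-min room-temperature incubation.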
# ELG1 genotox: inducers of genotoxicity in HEK293T ELG1-luciferase cells; HEK293T ELG1-luciferase reporter, luminescence, 16 h; Potency, µM (titrated, usually from 46 µM), for the others: top-dose activity change, positive = activation, hits mostly activators; actives 1.3% (n = 330,000); further: % of control where 0% means no effect; nearly all actives have a fitted effect of over 60% in size
#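 ELG1-luciferase HEK293T cells, 2,000/well; compound pinned in; 16 hr, 37 °C, 5% CO2; ONE-Glo, 30 min RT; luminescence on CCD imager.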
# Rab9 prom act: activators of Rab9 promoter | actives 2.8% (n = 320,000) | Huh7 Rab9 promoter-luciferase reporter, luminescence, 24 h | Potency, µM (titrated, usually from 9.22 µM), for the others: at the top dose activation, negative = inhibition, hits mostly activators; further: % of control where 0% means no effect; nearly all actives have a fitted effect of over 60% in size
#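 Using Huh7 cells stably transfected with Rab9 promoter–luciferase, compounds were incubated 24 h at 37 °C, 5% CO2; luciferase luminescence was read 10 min after reagent addition.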
# Numbers without * were called inactive; ? = inconclusive; . = no result given; [ ] = another dose, or the depositor's remark. Most compounds without a hit are left out; they make up all but 7.5% or so of the library. The call rests on the fitted dose curve; in most records, active means well fitted curve in the direction sought with a large enough effect; inconclusive means small, poorly fitted or top-dose-only effect, or another doubt; inactive means no such curve, though single readings can be large; an effect the other way counts as inactive or inconclusive. Potency means the concentration at half of the fitted maximal effect.
SMILES,SMN2 splice up,FLuc counter,NPC1 promoter act,KinaseGlo FLuc,ELG1 genotox,Rab9 prom act
Cc1ccc(C2=NN=C(NC(=O)C(F)(F)F)SC2)cc1,.,16.9µM*,1.41µM*,0.1%,?,0.794µM*
CCn1ncc(Br)c1C(=O)Nc1sc2c(c1C(N)=O)CCC2,-8.9%,-4.2%,-0.1%,0.0%,0.9%,10.2%
Cc1cc(N2CCN(C)CC2)nc2ccc(NC(=O)Nc3ccccc3Cl)cc12,.,1.69µM*,.,.,.,.
Cc1cc(C)c2c(CC(=O)Nc3ccc(S(=O)(=O)N4CCCCC4)cc3)coc2c1,-3.0%,-2.5%,.,.,.,.
CCN(CC)S(=O)(=O)c1cc(NC(=O)c2n[nH]c(=O)c3ccccc23)ccc1C,-25.7%,23.9µM*,6.1%,-2.9%,-11.8%,?
O=C(CSc1nnc(-c2ccccc2F)o1)NC1CC1,.,.,.,.,10.2%,.
COc1ccc(CNC(=O)c2cnn(-c3ccc(F)cc3)c2-n2cccc2)cc1,.,-17.2%,.,.,.,.
COc1ccc(-c2nsc3c(N4CCCCC4)ncnc23)cc1,-73.4%,0.0849µM*,?,-29.9%,?,?
CC(C)Cc1cc(C(=O)Nc2cc(Cl)ccc2Cl)no1,5.6%,?,16.3%,1.1%,29.8%,20.5%
Oc1ccc(Br)cc1C=Nc1ccc(Cl)cc1,-39.0%,?,1.9%,0.8%,2.6%,-0.7%
NC(=O)c1cc2ccncc2c2ccccc12,.,-1.4%,25.7%,.,-15.6%,-0.7%
Cc1nnc(SCC(=O)c2ccc(C(C)C)cc2)s1,4.8%,9.53µM*,28.6%,-1.1%,9.8%,?
CC(=O)Nc1ccc(Nc2ncnc3c2cnn3-c2cccc(C)c2)cc1,?,-15.4%,2.82µM*,-0.1%,10.3%,3.16µM*
COc1ccc(-c2nsc(SCC(=O)NCC3CCCO3)n2)cc1 (stereo not given),-24.2%,15.1µM*,11.2%,0.0%,9.1%,?
S=C(Nc1ccc(-c2nc3ccccc3[nH]2)cc1)Nc1cccnc1,.,13.5µM*,?,.,?,1.41µM*
CCOC(=O)c1c(-c2ccccc2)oc2ccc(NS(=O)(=O)c3ccc(C)cc3)cc12,-47.3%,-13.0%,.,.,.,.
CCCc1c(OCCCOc2ccc(OCC(=O)O)cc2)ccc(CC=O)c1O,.,.,.,1.2%,.,.
Cc1cccc(OCCCCn2nnc3sc4c(c3c2=O)CCC(C)C4)c1 (stereo not given),4.3%,1.3%,.,.,.,.
O=C(O)c1cc(-c2c[nH]c3ccccc23)nc2cc3ccccc3cc12,.,0.675µM*,27.5%,.,17.4%,25.3%
COc1ccc2c(c1OC)C(=O)N(c1nccs1)C2,12.6µM*,15.1µM*,?,-4.3%,18.4µM*,?
CCCNC(=S)Nc1ccc(Br)cc1,23.7%,?,3.0%,1.1%,0.7%,9.5%
O=C(COC(=O)C1=NN(c2ccccc2)C(=O)CC1)Nc1nc(-c2ccc(F)cc2)cs1,.,.,.,.,1.4%,.
Cc1nn2cc(-c3ncc(C(F)(F)F)cc3Cl)cnc2c1Br,.,1.51µM*,0.398µM*,?,?,0.316µM*
O=C(/C=C/c1ccccc1Cl)Nc1ccncc1,17.2%,4.26µM*,?,1.5%,11.2%,2.82µM*
CCOC(=O)N1CCN(CCC(=O)Nc2cccc(C)c2)CC1,.,0.4%,-2.3%,.,3.2%,-0.2%
SMILES,SMN2 splice up,FLuc counter,NPC1 promoter act,KinaseGlo FLuc,ELG1 genotox,Rab9 prom act
O=C(Nc1ccccc1)C(=O)c1cn(CC(=O)N2CCCCC2)c2ccccc12,8.3%,13.5µM*,6.4%,-0.6%,-1.0%,0.4%
O=C(Nc1ccc2c(c1)CCC2)c1ccccc1F,4.47µM*,3.01µM*,0.891µM*,-17.1%,?,0.708µM*
CCSc1ccc(-c2cccc([N+](=O)[O-])c2)nn1,?,?,?,-1.5%,?,3.16µM*
COc1ccc(N2CCN(C(c3cccs3)C(C)NC(=O)C(=O)N3CCCC3)CC2)cc1 (stereo not given),.,0.8%,-1.2%,.,-7.6%,-3.6%
CC1CCCC(C)N1C(=O)COC(=O)CNC(=O)c1ccccc1 (stereo not given),.,2.8%,-2.0%,.,3.4%,-0.2%
C=C1c2cccc(C(F)(F)F)c2O[C@H](C(=O)OCC)[C@H]1OC,.,.,.,.,5.3%,.
Cc1ccccc1N1CCN(C(=O)c2cc(C3CC3)nn2-c2ccccc2)CC1,.,0.8%,-0.4%,.,-1.3%,-3.7%
COc1ccccc1C(=O)NNC(=O)c1ccncc1,-9.8%,-16.4%,10.4%,1.1%,7.4%,12.9%
CCOC(=O)Cc1csc(-n2sc3ccccc3c2=O)n1,-1.4%,9.53µM*,22.2%,-7.3%,?,28.1%
COc1ccc(S(=O)(=O)N2CCCOC2CNC(=O)C(=O)NCCc2ccco2)cc1 (stereo not given),.,1.6%,-3.9%,.,-3.5%,6.7%
Cc1ccc(C(=O)O/N=C(\N)c2ccccn2)cc1,.,0.0239µM*,0.501µM*,.,?,1.12µM*
O=C(NCCn1ccc2ccccc21)c1ccc(Cl)cc1,12.6µM*,21.3µM*,.,.,.,.
CCC1CCCCN1C(=O)COc1ccc2c(c1)OCO2 (stereo not given),.,-0.6%,0.7%,.,8.1%,4.2%
O=C(/C(C=Nc1ccc(F)cc1)=C(/O)c1ccco1)C(F)(F)F,?,8.49µM*,2.3%,-2.3%,7.31µM*,23.9%
COCCNC(=O)C(c1cccnc1)N(Cc1ccccc1)C(=O)Cn1nnc2ccccc21 (stereo not given),26.2%,?,17.8%,3.7%,?,?
O=C(Nc1cccc(C(F)(F)F)c1)c1cc2nc(-c3ccccc3)cc(C(F)(F)F)n2n1,-4.4%,-3.8%,.,.,.,.
CCOc1ccc2nc(NC(=O)c3ccoc3C)sc2c1,2.51µM*,0.477µM*,0.562µM*,2.82µM*,?,0.501µM*
CCOC(=O)c1ccc(NC(=O)CC2C(=O)N(c3cccc(C)c3)C(=O)N2CCOC)cc1 (stereo not given),10.9%,-2.9%,.,.,.,.
N=C1S/C(=C\c2ccco2)C(=O)N1c1nccs1,-36.3%,10.7µM*,?,-8.4%,?,?
Cc1nnc(NC(=O)c2oc3ccccc3c2C)s1,.,3.01µM*,4.47µM*,.,18.3µM*,3.98µM*
COc1ccc(-c2cc(C(=O)Oc3ccc([N+](=O)[O-])cc3)c3ccccc3n2)cc1,?,5.36µM*,14.9%,-3.5%,12.5%,22.3%
Cc1ccc(/C=N/n2c(C3CCCCC3)n[nH]c2=S)cc1,.,0.2%,-4.4%,.,-7.6%,-14.2%
Cc1ccc(C)c(N2CCN(C(=O)c3ccc4nsnc4c3)CC2)c1,.,-0.5%,-27.3%,.,-6.4%,-14.2%
